Screening data: PubChem, National Center for Advancing Translational Sciences (NCATS)
An excerpt weighted towards active compounds, which were near 21% of everything screened.
Shiga inhibitor: blocks Shiga toxin action in Vero cells. 9.2% of 290,000 active. AID 2315. Vero cells, Shiga toxin protein synthesis inhibition reporter. inhibition, % at 38.7 µM; in the data active = inhibition mostly above about 28%, no sharp cut-off; inactive = mostly below about 43%; note: 0% is about no effect
HCV inhibitor: inhibitors of hepatitis C virus infection; Huh7.5.1 HCVcc-Cre infection, luciferase reporter, 44 h; Potency, µM (titrated, usually from 41.8 µM), for the others: at the highest dose activity change, negative = inhibition, hits mostly inhibitors; 3.4% of 340,000 active; note: potency is the fitted concentration of half-maximal effect; % is set by controls: 0 for no effect and ±100 for the full control effect
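Luciferase read-out (15 sec integration) after a 15 min room-temperature substrate step quantifies HCVcc-Cre infection. Cells, 1,000 per well, had compound added 4 h post-plating, then virus at ~0.5 moi, and were cultured 44 h.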
Pf growth 48h: P. falciparum growth inhibition at 48 hours (one generation). P. falciparum luciferase growth in erythrocytes, 48 h. Potency, µM (top dose mostly 28.7 µM), without a hit: top-dose activity change, negative = inhibition, actives largely listed as inhibitors. 5.9% of 310,000 active; note: potency is the fitted concentration of half-maximal effect; % is set by controls: 0 for no effect and ±100 for the full control effect
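In quantitative HTS format, infected erythrocytes bearing luciferase-reporter parasites were treated for a single generation at 37 C. Luminescence after adding detection reagent served as the growth measure.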
Pf growth 96h: P. falciparum growth inhibition at 96 hours | P. falciparum luciferase reporter growth, 96 h | Potency, µM (series often up to 28.7 µM), without a hit: top-dose activity change, negative = inhibition, most hits filed as inhibitors | 6.9% of 320,000 active | AID 504834; note: potency is the fitted concentration of half-maximal effect; % is set by controls: 0 for no effect and ±100 for the full control effect
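Plates of compound plus infected erythrocytes (2% hematocrit, 0.05% parasitemia final) incubate 96 hours, 37 C, 5% CO2. Detection reagent added; reduced luminescence from the parasites' luciferase reporter flags inhibition.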
Cycloheximide cs: counter-screen hit for Shiga toxin inhibitors, cycloheximide; AID 2314; 12% of 300,000 active; cell reporter, cycloheximide protein synthesis inhibition counterscreen; max response, %; in the data active = max response mostly above about 13%, no sharp cut-off; inactive = mostly below about 14%; note: read at 38.3 µM for the half of the compounds with a filed dose; 0% is about no effect
AMA1-RON2 inh: disrupts binding of P. falciparum AMA1 to RON2 | AlphaScreen AMA1-biotinylated RON2 peptide binding | Potency, µM (top dose mostly 58.2 µM), for the others: top-dose activity change, negative = inhibition, most hits filed as inhibitors | 0.2% of 360,000 active;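 note: potency is the fitted concentration of half-maximal effect; 0% = vehicle wells and -100% = peptide control; nearly all actives have a fitted effect of over 45% in size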
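AMA1 (3D7) with his tag at 25 nM final met compounds first, then biotinylated RON2 peptide at 25 nM; detection used donor plus acceptor beads, 10 µg/mL apiece, read by AlphaScreen after 30 min at room temperature.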
* = called active by the depositor; ? = inconclusive; · = no result shown; [ ] = remark or other dose. Unless noted, calls come from the whole dose curve; as a rule, active = well fitted curve in the direction sought with a large enough effect; inconclusive = small, poorly fitted or top-dose-only effect, or another doubt; inactive = no such curve, though single readings can be large; an effect the other way counts as inactive or inconclusive.

SMILES	Shiga inhibitor	HCV inhibitor	Pf growth 48h	Pf growth 96h	Cycloheximide cs	AMA1-RON2 inh
C=C1CCN(C(C)C(=O)OC)S(=O)(=O)c2ccccc21 (configuration not stated)	18	-3%[8.37 µM]	6%	-21%	-1	6%
COC(=O)c1ccccc1NC(=O)C1CC(=O)N(c2ccc(F)cc2)C1 (configuration not stated)	3	11%	?	·	-1	5%
O=C(CC12CC3CC(CC(C3)C1)C2)N1CCOCC1	-5	6%	-14%	·	-1	11%
O=C(N/N=C/c1cccn1-c1cccc(C(=O)O)c1)Nc1ccccc1	52*	6%	7%	-20%	31*	8%
Cc1cc(NC(=O)CCN2C(=O)C3C4CCC(C4)C3C2=O)cc(C)c1Br (configuration not stated)	12	?	-2%	0.93µM*	6	-18%
Cc1cccc(NC(=O)Nc2ccc(S(N)(=O)=O)cc2)c1	17	-5%	9%	30%	13	-13%
CC(C)C(C)NC(=O)COC(=O)c1cc(S(=O)(=O)N(C)C)ccc1N1CCCC1 (configuration not stated)	-9	·	?	3%	-2	·
Cc1ccccc1C(=O)OCC(=O)NCc1ccco1	·	-3%	·	·	·	-14%
CCN(CC(=O)NCc1ccc(Cl)cc1)C(=O)/C=C/c1ccc(Cl)c([N+](=O)[O-])c1	-21	·	15%	?	-4	-4%
CN(CC(=O)Nc1ccc(Cl)cc1)C(=O)c1cccc(S(=O)(=O)N2CCN(Cc3ccccc3)CC2)c1	·	11µM*	1%	?	·	-12%
Cc1ccc(NC(=O)NNC(=O)c2cccs2)cc1	38*	8%	48%	24%	17*	31%
O=c1cc(-c2cc3ccccc3o2)c2cc(O)ccc2o1	4	?	?	?	-3	1%
COc1ccc(CCNC(=O)CN(c2cc(OC)ccc2OC)S(=O)(=O)c2ccccc2)cc1	-7	-1%	9.3µM*	9%	-10	4%
O=C(NCC1CCCO1)c1cccc(S(=O)(=O)Nc2ccc(F)cc2)c1 (configuration not stated)	·	-5%	-22%	16%	·	-6%
CCOc1ccccc1N(CC(=O)Nc1cccnc1)S(=O)(=O)c1ccc(C)cc1	160*	-11%	?	38%	50*	4%
CCOC(=O)c1nc2cc3n(c(C)c-2c1C)C(C)C(C)=C3C (configuration not stated)	-8	?	7.4µM*	2.3µM*	7	-1%
Clc1ccc(C2[C@H]3CN(Cc4cccnc4)[C@H](c4ccccc4)C34CC2(c2cccnc2)C4)cn1 (some centres not stated)	-2	-20%	10µM*	4.7µM*	-5	-29%
CCOc1cc(/C=N/NC(=O)c2ccc(N(C)S(=O)(=O)c3ccccc3)cc2)ccc1OC	19	8.9µM*	-16%	-1%	-2	-27%
CN1C[C@H](C(=O)N[C@]2(C)O[C@@]3(O)[C@@H]4CCCN4C(=O)[C@H](Cc4ccccc4)N3C2=O)C=C2c3cccc4[nH]cc(c34)C[C@H]21	·	·	0.3µM*	0.3µM*	·	·
O=C(CN1CCN(S(=O)(=O)c2ccc(Cl)cc2)CC1)NC1CC1	-18	-1%	6%	28%	-5	4%
COCc1ccc(C(=O)NC2CCCc3c2cnn3-c2cc(C)cc(C)c2)s1 (configuration not stated)	27*	13µM*	?	7.4µM*	12	8%
OCCNCc1ccc(OCc2ccc(Cl)cc2Cl)cc1	35	?	?	26%	25*	-5%
CCOC(=O)Cn1nc(-c2ccccc2)nc1-c1ccccc1	27	3%	43%	·	26*	12%
CC(=O)c1ccc(Nc2nc(C(N)COCc3ccccc3)cs2)cc1 (configuration not stated)	·	·	·	·	·	54%
NC(=O)CC1C(=O)N(c2ccccc2)C(=S)N1NC(=O)c1ccccc1 (configuration not stated)	32	3%	166%	305%	27*	88%
SMILES	Shiga inhibitor	HCV inhibitor	Pf growth 48h	Pf growth 96h	Cycloheximide cs	AMA1-RON2 inh
Cc1cc(C)n(-c2ccc(NC(=O)C3CCN(Cc4cnc(C)s4)CC3)cc2)n1	0	-15%	?	-23%	2	-14%
Cc1ccc(C)c2c1cc(C)c1nnc(SCC(=O)c3cccs3)n12	-6	-1%	1%	?	-1	14%[2.32 µM]
CCCCC(=O)NC(c1ccc(Cl)cc1)c1ccc2cccnc2c1O (configuration not stated)	·	?	·	·	·	79%
NS(=O)(=O)c1ccc(CCNS(=O)(=O)Cc2ccc(Cl)cc2)cc1	-2	9%	10%	13µM*	3	1%
COc1ccc(N=Cc2nc(-c3ccco3)oc2O)cc1	102*	-14%	-13%	9%	51*	-9%
CC(=O)Nc1ccc2c(c1)Cc1cc(N3C(=O)C=CC3=O)ccc1-2	·	-15%	·	·	·	-10%
Cc1cccc(N2CCN(C(=O)c3cc(S(=O)(=O)N4CCOCC4)cn3C)CC2C)c1 (configuration not stated)	-5	10%	2%	19%	-1	17%
COc1ccc2[nH]c(=O)c(CN(Cc3cccs3)C(=S)Nc3cccc(C)c3)cc2c1	-5	?	15µM*	?	-1	-9%
O=C(Nc1cccc(NC(=O)c2cccs2)c1)c1ccc2c(c1)OCCO2	21*	?	64%	3%	23*	-6%
CCCNc1c(NC(=O)c2cccs2)c(=O)oc2ccccc12	11	21%	-7%	8%	-2	0%
Cc1ccc(N=C2NC(=O)/C(=C\c3ccsc3)S2)c(C)c1	14	-23%	-28%	-23%	15	3%
O=C(NC1CCCCC1)C1COc2ccccc2O1 (configuration not stated)	·	12%	-7%	29%	·	-12%
CCCC(C)c1nnc(NC(=O)C2CCCO2)s1 (configuration not stated)	35*	2%	64%	35%	40*	6%
CC(=O)N1CCOc2cc(S(=O)(=O)Nc3c(C)cccc3C(C)C)c(Cl)cc21	·	·	8.3µM*	5.2µM*	·	·
O=C(Cn1ccc([N+](=O)[O-])n1)Nc1nccs1	-7	16%	15%	2%	-5	-13%
CCOc1ccccc1NC(=S)NC(=O)C1CC1	18	-17%	5.2µM*	?	13	5%
COc1cc(OC)cc(-c2c(Sc3ccccc3)c3cc(-c4ccc(SC)cc4)ccc3n2C)c1	·	·	·	·	·	13%
CN(C)CCCNc1c2c(nc3ccccc13)CCC2	16	?	10µM*	2%	9	-1%
